Experiments:
Assay in all cases: PBM binding z-score (relative to random genomic background probes); higher = stronger binding; sequences stand for … in GC…GCGATTGACAGCGTAGAATGAAGG
[1] = tested on: RARb homodimer (NR concentration 270 nM)
Summary of the method: (§1)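 Ligand-free nuclear receptor dimers were applied to custom Agilent 4×180K protein-binding microarrays whose double-stranded probes carried direct-repeat seeds, single-nucleotide variants, half-site ablations and random human genomic background sequences in 34-nt variable regions. Incubation lasted 1 h. Binding z-scores were computed against the random background probes from regression-normalized fluorescence.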

[2] = tested on: RARg:RXRa (NR concentration 270 nM, RXRa partner concentration 90 nM)
Summary of the method: as §1

[3] = tested on: RARg homodimer (NR concentration 270 nM)
Summary of the method: as §1

[4] = tested on: RXRa DBDmut IVT, anti-RXR (DBD mutation: RXRa K156A/R161A, NR concentration 90 nM)
Summary of the method: as §1

[5] = tested on: RXRa homodimer (NR concentration 180 nM)
Summary of the method: as §1

[6] = tested on: THRa:RXRa (NR concentration 90 nM, RXRa partner concentration 90 nM)
Summary of the method: as §1

[7] = tested on: THRa homodimer (NR concentration 90 nM)
Summary of the method: as §1

[8] = tested on: VDR:RXRa (NR concentration 270 nM, RXRa partner concentration 90 nM)
Summary of the method: as §1

[9] = tested on: VDR homodimer (NR concentration 270 nM)
Summary of the method: as §1

AGTCAAAGTTCATCTAGGCAACGTAAGATATGCT
PBM binding z-score [1]: 3.91
PBM binding z-score [2]: 5.49
PBM binding z-score [3]: 6.04
PBM binding z-score [4]: 4.78
PBM binding z-score [5]: 4.97
PBM binding z-score [6]: 2.22
PBM binding z-score [7]: -0.142
PBM binding z-score [8]: 4.9
PBM binding z-score [9]: 4.64

CCTTACGGGTCACTCCAGATTATAGCATCGGAGT
PBM binding z-score [1]: 2.58
PBM binding z-score [2]: 4.16
PBM binding z-score [3]: 3.98
PBM binding z-score [4]: 1.28
PBM binding z-score [5]: 3.98
PBM binding z-score [6]: 2.65
PBM binding z-score [7]: 0.098
PBM binding z-score [8]: 2.72
PBM binding z-score [9]: 1.39

TGAATGAGGTTATAAGATCACGGAACGTTGCAAA
PBM binding z-score [1]: 0.253
PBM binding z-score [2]: 2.04
PBM binding z-score [3]: 1.23
PBM binding z-score [4]: 0.931
PBM binding z-score [5]: 2.7
PBM binding z-score [6]: 2.08
PBM binding z-score [7]: 0.188
PBM binding z-score [8]: 1.53
PBM binding z-score [9]: 0.468

CCGAGTAGTTTATGGGGCATTCAGGCAACGGTGA
PBM binding z-score [1]: 0.512
PBM binding z-score [2]: -0.0698
PBM binding z-score [3]: 0.182
PBM binding z-score [4]: 0.904
PBM binding z-score [5]: -0.158
PBM binding z-score [6]: 0.238
PBM binding z-score [7]: 0.0882
PBM binding z-score [8]: -0.229
PBM binding z-score [9]: 0.37

GCGACTGGGGCAAAGGAGGTTACCATAAGGTTGG
PBM binding z-score [1]: 1.87
PBM binding z-score [2]: 1.1
PBM binding z-score [3]: 1.14
PBM binding z-score [4]: -0.468
PBM binding z-score [5]: 1.12
PBM binding z-score [6]: 3.4
PBM binding z-score [7]: 0.609
PBM binding z-score [8]: 1.26
PBM binding z-score [9]: 0.291

CCGATTGGGGCAAGGTTACCATAACGCACAGCCA
PBM binding z-score [1]: 1
PBM binding z-score [2]: 1.02
PBM binding z-score [3]: 1.3
PBM binding z-score [4]: 0.17
PBM binding z-score [5]: 1.09
PBM binding z-score [6]: 1.2
PBM binding z-score [7]: 0.241
PBM binding z-score [9]: -0.398

CTCGAAAGGTCGTGCTCAGGTGAGTTTACCAAAC
PBM binding z-score [1]: 2.8
PBM binding z-score [2]: 5.22
PBM binding z-score [3]: 4.34
PBM binding z-score [4]: 2.46
PBM binding z-score [5]: 5.17
PBM binding z-score [6]: 3.84
PBM binding z-score [7]: 1.18
PBM binding z-score [8]: 3.98
PBM binding z-score [9]: 3.54

TCATATAGGTAAACAGGTGAAGGTCCGTAAGTTA
PBM binding z-score [1]: 0.91
PBM binding z-score [2]: 0.737
PBM binding z-score [3]: 0.389
PBM binding z-score [4]: 1.36
PBM binding z-score [5]: 0.85
PBM binding z-score [6]: 0.707
PBM binding z-score [7]: 0.377
PBM binding z-score [8]: 0.989
PBM binding z-score [9]: 0.32

TCTATTAGTTGATTAGGGCAAACGAAACAGCGGA
PBM binding z-score [1]: 0.43
PBM binding z-score [2]: 0.388
PBM binding z-score [3]: 0.663
PBM binding z-score [4]: 0.888
PBM binding z-score [5]: 0.631
PBM binding z-score [6]: 0.515
PBM binding z-score [7]: 0.119
PBM binding z-score [8]: 0.637
PBM binding z-score [9]: 0.435

GCATATAGGCAATACAAGGTGAAAGTCCGATTGT
PBM binding z-score [1]: 0.688
PBM binding z-score [2]: 0.477
PBM binding z-score [3]: 0.305
PBM binding z-score [4]: 0.168
PBM binding z-score [5]: 0.621
PBM binding z-score [6]: 3.17
PBM binding z-score [7]: 0.6
PBM binding z-score [8]: 0.0245
PBM binding z-score [9]: -0.0976

TCGAGTAGGTTACCAATGGGCCATTCAGCTTTCT
PBM binding z-score [1]: 0.543
PBM binding z-score [2]: 0.598
PBM binding z-score [3]: 0.337
PBM binding z-score [4]: 0.37
PBM binding z-score [5]: 0.688
PBM binding z-score [6]: 0.184
PBM binding z-score [7]: -0.731
PBM binding z-score [8]: 0.0845
PBM binding z-score [9]: -0.805

ATCTCTAGGTAAGTCTCAGTTCAGTGAAGAACGC
PBM binding z-score [1]: 1.02
PBM binding z-score [2]: 0.158
PBM binding z-score [3]: 0.271
PBM binding z-score [4]: 0.813
PBM binding z-score [5]: 0.0582
PBM binding z-score [6]: 1.07
PBM binding z-score [7]: 1.23
PBM binding z-score [8]: 0.65
PBM binding z-score [9]: 1.72

AATACAGGGTCATCGTAGGCCAGAGTCCGCACAG
PBM binding z-score [1]: 3.75
PBM binding z-score [2]: 5.73
PBM binding z-score [3]: 5.28
PBM binding z-score [4]: 3.35
PBM binding z-score [5]: 6.62
PBM binding z-score [6]: 4.68
PBM binding z-score [7]: 1.62
PBM binding z-score [8]: 5.19
PBM binding z-score [9]: 3.38

TAATATAGGTAATACAGGTGAAAGTCGGCATCTA
PBM binding z-score [1]: 0.493
PBM binding z-score [2]: 0.614
PBM binding z-score [3]: 0.786
PBM binding z-score [4]: 0.247
PBM binding z-score [5]: 0.906
PBM binding z-score [6]: 0.893
PBM binding z-score [7]: 0.26
PBM binding z-score [8]: 0.659
PBM binding z-score [9]: 0.35

CCTACTGGGCCAAAGCTCATTGATTCCAATGCTC
PBM binding z-score [1]: -0.417
PBM binding z-score [2]: -0.161
PBM binding z-score [3]: -0.172
PBM binding z-score [4]: -0.0907
PBM binding z-score [5]: -0.521
PBM binding z-score [6]: -0.58
PBM binding z-score [7]: -0.358
PBM binding z-score [8]: -0.593
PBM binding z-score [9]: -0.874

GCGACTGGGGCCTCAGCAGGTTACCATAACTTAA
PBM binding z-score [1]: 0.199
PBM binding z-score [2]: -0.489
PBM binding z-score [3]: -0.568
PBM binding z-score [4]: -0.479
PBM binding z-score [5]: -0.182
PBM binding z-score [6]: 1.19
PBM binding z-score [7]: -0.118
PBM binding z-score [8]: -0.529
PBM binding z-score [9]: -0.622

ACTAGCTGGCCAAGGGTCACTCAAGATTAGTCCG
PBM binding z-score [1]: 3.54
PBM binding z-score [2]: 3.78
PBM binding z-score [3]: 3.54
PBM binding z-score [4]: 0.138
PBM binding z-score [5]: 3.9
PBM binding z-score [6]: 2.48
PBM binding z-score [7]: 0.0817
PBM binding z-score [8]: 2.59
PBM binding z-score [9]: 0.917

ATGTCTAGGTAAAAGTTCAGTGAATCCCGAGGAT
PBM binding z-score [1]: 2.32
PBM binding z-score [2]: 1.91
PBM binding z-score [3]: 1.91
PBM binding z-score [4]: 0.508
PBM binding z-score [5]: 1.57
PBM binding z-score [6]: 1.11
PBM binding z-score [7]: 0.0268
PBM binding z-score [8]: 1.3
PBM binding z-score [9]: 0.949

TCTTGAAGATCAGCAGGTTAAGAAAGCTGGCCAA
PBM binding z-score [1]: -0.114
PBM binding z-score [2]: -0.154
PBM binding z-score [3]: -0.281
PBM binding z-score [4]: 0.572
PBM binding z-score [5]: 0.316
PBM binding z-score [6]: -0.00481
PBM binding z-score [7]: -1.05
PBM binding z-score [8]: 0.374
PBM binding z-score [9]: -0.317

CCTGGGAGGACAGAAGGTCAGAGCTGTCCGCTTT
PBM binding z-score [1]: 3.38
PBM binding z-score [2]: 3.49
PBM binding z-score [3]: 3.63
PBM binding z-score [4]: -0.277
PBM binding z-score [5]: 1.92
PBM binding z-score [6]: 2.69
PBM binding z-score [7]: 0.124
PBM binding z-score [9]: 0.289

TCTATTAGTTAAAGGGCAACCGACGAGTCCGTTT
PBM binding z-score [1]: 2.17
PBM binding z-score [2]: 1.22
PBM binding z-score [3]: 1.42
PBM binding z-score [4]: 1.7
PBM binding z-score [5]: 1.28
PBM binding z-score [6]: 0.666
PBM binding z-score [7]: -0.0439
PBM binding z-score [8]: 1.46
PBM binding z-score [9]: 1.77

CGTGCAAGGTCAAAGGTCAGTGAAGAGATGACGG
PBM binding z-score [1]: 5.61
PBM binding z-score [2]: 8.84
PBM binding z-score [3]: 8.41
PBM binding z-score [4]: 4.08
PBM binding z-score [5]: 10.3
PBM binding z-score [6]: 4.91
PBM binding z-score [7]: 2.23
PBM binding z-score [8]: 6.7
PBM binding z-score [9]: 3.9

ATACCAAGGTGATCGAGAGGTCGTTGATACTAAC
PBM binding z-score [1]: 1.77
PBM binding z-score [2]: 2.91
PBM binding z-score [3]: 1.06
PBM binding z-score [4]: 0.829
PBM binding z-score [5]: 1.71
PBM binding z-score [6]: 2.59
PBM binding z-score [7]: 0.902
PBM binding z-score [8]: 3.02
PBM binding z-score [9]: 1.98

CAAACGAGGGCATGAGTTGATAGCAAATGCCGAT
PBM binding z-score [1]: 0.782
PBM binding z-score [2]: 1.53
PBM binding z-score [3]: 1.79
PBM binding z-score [4]: 2.13
PBM binding z-score [5]: 1.29
PBM binding z-score [6]: 1.56
PBM binding z-score [7]: -0.234
PBM binding z-score [8]: 1.58
PBM binding z-score [9]: 1.62

ACTCGGAGCACAAAGGTCAGAGCTACGCCAGTGA
PBM binding z-score [1]: 4.45
PBM binding z-score [2]: 5.16
PBM binding z-score [3]: 5.11
PBM binding z-score [4]: 0.345
PBM binding z-score [5]: 4.98
PBM binding z-score [6]: 2.63
PBM binding z-score [7]: -0.28
PBM binding z-score [8]: 3.58
PBM binding z-score [9]: 0.477

GCACATAGGTAATACAAGGTGAAAGTCCGATTGT
PBM binding z-score [1]: 0.838
PBM binding z-score [2]: 0.572
PBM binding z-score [3]: 0.547
PBM binding z-score [4]: 0.115
PBM binding z-score [5]: 0.869
PBM binding z-score [6]: 4.19
PBM binding z-score [7]: 1.02
PBM binding z-score [8]: 0.394
PBM binding z-score [9]: -0.0736
